High-throughput results: PubChem, several laboratories
Shown are actives, neighbours in structure and some others; about 2.4% of the full set was active somewhere.
APOBEC3A inh – inhibitors of human APOBEC3A DNA deaminase; AID 493011; P31941; recombinant A3A, FAM/TAMRA ssDNA deamination fluorescence; inhibition, % at 20 µM; 330,000 tested, 0.41% active;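 active = at least 40% inhibition at 20 µM here, with at most 30% in a related deaminase screen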;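 note: plate controls were A3A with DMSO for no effect and wells lacking A3A enzyme for full effect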
ADAM17 inh – inhibitors of human ADAM17; P78536; recombinant ADAM17, EDANS/DABCYL FRET peptide cleavage; inhibition, % at 6.95 µM; 370,000 tested, 0.83% active; AID 720648;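 active = inhibition above the mean of compounds lying between control limits plus 3 SD, set per campaign, cut at about 8.5% in these data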;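 note: 0% = DMSO-only wells as the low control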
ADAM10 inh – ADAM10 inhibition, QFRET primary screen; recombinant ADAM10, EDANS/DABCYL FRET peptide cleavage, 3 h; O14672; AID 720582; 370,000 tested, 0.62% active; inhibition, % at 7 µM;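 active = inhibition above a per-campaign cutoff equal to the mean of compounds falling between control-based bounds plus 3 SD, cut at about 20% in these data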;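 note: 0% = DMSO wells while the 100% control is not disclosed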
A3G deaminase – APOBEC3G (human) deaminase inhibition. 330,000 tested, 0.28% active. inhibition, % at 20 µM. recombinant A3G, ssDNA deamination FAM/TAMRA fluorescence. AID 493012;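 active = inhibition of at least 40% at 20 µM, with no more than 30% in the related APOBEC3A deaminase screen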;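 note: plate controls were DMSO wells with A3G for no effect and wells lacking A3G enzyme for full effect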
NRP1-CendR mod – alters CendR peptide binding to human NRP-1; O14786; FAM-RPARPAR peptide binding to NRP-1, fluorescence polarization; inhibition, % at 25 µM; 360,000 tested, 0.85% active;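 active = inhibition or corrected inhibition above about 18%, plus a signal ratio from 0.5 to 1.5, limit read from the data, passing the limit was not always enough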
Target sequence (O14786 whole entry, looked up): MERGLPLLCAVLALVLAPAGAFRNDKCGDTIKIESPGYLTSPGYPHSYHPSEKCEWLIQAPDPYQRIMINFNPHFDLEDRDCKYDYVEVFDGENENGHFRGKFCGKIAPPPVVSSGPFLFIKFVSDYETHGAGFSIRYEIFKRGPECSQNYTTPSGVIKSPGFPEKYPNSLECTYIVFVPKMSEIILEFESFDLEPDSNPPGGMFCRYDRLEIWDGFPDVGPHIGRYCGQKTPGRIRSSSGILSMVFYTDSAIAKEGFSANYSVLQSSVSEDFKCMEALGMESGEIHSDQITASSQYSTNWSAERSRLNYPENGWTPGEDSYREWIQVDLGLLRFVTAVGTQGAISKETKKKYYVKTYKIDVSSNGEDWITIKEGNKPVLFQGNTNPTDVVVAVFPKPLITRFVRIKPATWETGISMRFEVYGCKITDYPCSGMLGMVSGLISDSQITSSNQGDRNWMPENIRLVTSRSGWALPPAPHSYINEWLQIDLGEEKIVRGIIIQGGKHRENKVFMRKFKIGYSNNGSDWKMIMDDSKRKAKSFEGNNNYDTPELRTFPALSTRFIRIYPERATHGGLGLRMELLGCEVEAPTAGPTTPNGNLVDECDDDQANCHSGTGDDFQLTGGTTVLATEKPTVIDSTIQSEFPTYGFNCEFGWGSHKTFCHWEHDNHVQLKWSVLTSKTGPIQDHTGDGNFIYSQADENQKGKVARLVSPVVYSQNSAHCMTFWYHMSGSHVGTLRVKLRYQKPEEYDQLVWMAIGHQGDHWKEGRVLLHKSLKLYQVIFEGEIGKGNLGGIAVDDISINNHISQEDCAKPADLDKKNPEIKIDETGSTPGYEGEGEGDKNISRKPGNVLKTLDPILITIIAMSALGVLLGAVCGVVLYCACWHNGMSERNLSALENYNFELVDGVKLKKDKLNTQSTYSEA
ADAM10 confirm – confirmation of inhibitors of human ADAM10. 2,100 tested, 1% active. AID 743208. shares compounds with ADAM10 inh. ADAM10 QFRET peptide cleavage, EDANS fluorescence. inhibition, % at 6.95 µM;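 active = inhibition above about 20% chosen separately for each screening run, limit read from the data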;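 note: 0% = DMSO wells and 100% = marimastat wells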
ADAM17 ctr – ADAM17 inhibition, counter-screen for ADAM10 exosite hits. ADAM17 QFRET peptide cleavage, EDANS fluorescence. inhibition, % at 6.95 µM. shares compounds with ADAM10 inh. 2,100 tested, 0.5% active;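 active = mean triplicate inhibition above the solvent-only control wells' mean plus 3 SD, cut at about 12% in these data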;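 note: 0% = DMSO wells and 100% = marimastat wells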
ADAM10 counter – inhibits human ADAM10 in ADAM17 exosite counter-screen. inhibition, % at 6.95 µM. AID 743256. 2,900 tested, 47% active. recombinant ADAM10, EDANS/DABCYL FRET peptide cleavage, 3 h. shares compounds with ADAM17 inh;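 active = mean inhibition over the triplicate runs exceeds the activity threshold set in the earlier primary screen, cut at about 20% in these data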;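 note: 0% = DMSO wells and 100% = marimastat wells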
ADAM17 confirm – human ADAM17 inhibition, confirmation; recombinant ADAM17, EDANS/DABCYL QFRET peptide cleavage; inhibition, % at 6.95 µM; 2,900 tested, 65% active; shares compounds with ADAM17 inh;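 active = mean inhibition across replicates above the hit cutoff set in the primary screen, cut at about 8.5% in these data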;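 note: 0% = DMSO wells and 100% = marimastat wells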
* = called active by the depositor.

For COC(=O)c1cc(-c2cc(Cl)cc(Cl)c2)c(=O)n2c1CCC2 the results were ADAM17 inh -5 and ADAM10 inh -5.
Screening Cc1cccc(NC(=O)c2ccc(NS(=O)(=O)c3cccc4cccnc34)cc2)c1 returned ADAM17 inh 13*, ADAM10 inh 24*, NRP1-CendR mod -4, ADAM10 confirm 4, ADAM17 ctr 1, ADAM10 counter 24* and ADAM17 confirm 15*.
`COC(=O)[C@H](Cc1ccccc1)N1CC(N2CCCC2)CS1(=O)=O` (some centres undefined) gave ADAM17 inh -2 and ADAM10 inh -7.
CCC(C#Cc1ccccc1)N(C)C(N)=NC(=O)/C=C/c1ccccc1 (centres undefined) was read as ADAM17 inh 0 and ADAM10 inh 0.
For CC(C(=O)O)N1C(=O)/C(=C/c2cccn2C)SC1=S (centres undefined) the results were ADAM17 inh 2, ADAM10 inh 9 and NRP1-CendR mod -168.
CCOc1ccc(NC(=O)COC(=O)c2ccc(S(=O)(=O)N3CCOCC3)cc2)cc1 was read as APOBEC3A inh -2, ADAM17 inh -6, ADAM10 inh -11, A3G deaminase -9 and NRP1-CendR mod 5.
For CCOC(=O)C1=CN(Cc2cccc(F)c2)S(=O)(=O)NC1c1ccc(Br)cc1F (centres undefined) the results were APOBEC3A inh 3, ADAM17 inh 9.6*, ADAM10 inh 21*, A3G deaminase 6, NRP1-CendR mod -7, ADAM10 confirm 3, ADAM17 ctr 1, ADAM10 counter 24* and ADAM17 confirm 15*.
Screening CC(C)(C)OC(=O)N1CCC(NC(=O)c2nc[nH]c2C(=O)NCC(=O)OCc2ccccc2)CC1 returned APOBEC3A inh -4, ADAM17 inh 8.7*, ADAM10 inh 23*, A3G deaminase -12, NRP1-CendR mod 2, ADAM10 confirm -2, ADAM17 ctr 0, ADAM10 counter 8 and ADAM17 confirm 2.
`O=C1OCCN1C(=O)[C@H]1[C@H](c2ccc([N+](=O)[O-])cc2)C(c2ccc(F)cc2)=NN1c1ccccc1` gave APOBEC3A inh 4, ADAM17 inh 9.0*, ADAM10 inh 21*, A3G deaminase 1, NRP1-CendR mod 0, ADAM10 confirm 4, ADAM17 ctr 3, ADAM10 counter 36* and ADAM17 confirm 17*.
`CC(C)=C[C@H]1C[C@H](C)[C@H]2CC[C@H](C)c3c(O[C@@H]4OC[C@@H](O)[C@H](O)C4O)c(O)c(C)c1c32` (some centres undefined) gave APOBEC3A inh -4, ADAM17 inh 21*, ADAM10 inh 30*, A3G deaminase -6, NRP1-CendR mod 9, ADAM10 confirm 6, ADAM17 ctr 3, ADAM10 counter 15 and ADAM17 confirm 9.1*.
`COc1ccc(OC)c(-n2c(-c3cc(-c4ccc(F)cc4)n[nH]3)n[nH]c2=S)c1` gave APOBEC3A inh -2, ADAM17 inh 9.3*, ADAM10 inh 20*, A3G deaminase -2, NRP1-CendR mod 12, ADAM10 confirm 1, ADAM17 ctr 1, ADAM10 counter 0 and ADAM17 confirm 3.
`O=C(Nc1ccc(F)cc1F)c1cccn1-c1ncc(C(F)(F)F)cc1Cl` gave APOBEC3A inh -1, ADAM17 inh 2, ADAM10 inh 7, A3G deaminase -7 and NRP1-CendR mod 6.
For CSc1cccc(NC(=S)NN/C(=N/S(=O)(=O)c2ccccc2)N2CCCC2)c1 the results were ADAM17 inh -1 and ADAM10 inh -3.
`CCOc1ccc(NS(=O)(=O)c2cc(NC(=O)c3ccc(C)cc3)ccc2Cl)cc1` gave APOBEC3A inh -1, ADAM17 inh 13*, ADAM10 inh 28*, A3G deaminase -2, NRP1-CendR mod 4, ADAM10 confirm 8, ADAM17 ctr 2, ADAM10 counter 39* and ADAM17 confirm 22*.
Screening C[C@H](CO)N1C[C@H](C)[C@H](CN(C)S(=O)(=O)c2cn(C)cn2)Oc2ccc(NC(=O)Nc3ccc(C(F)(F)F)cc3)cc2CC1=O returned APOBEC3A inh -2, ADAM17 inh 8, ADAM10 inh 15, A3G deaminase -2 and NRP1-CendR mod 1.
O=C(OCC(=O)c1c[nH]c2ccccc12)c1cccc(S(=O)(=O)N2CCCCCC2)c1 was read as APOBEC3A inh 1, ADAM17 inh 12*, ADAM10 inh 27*, A3G deaminase -5, NRP1-CendR mod 7, ADAM10 confirm 8, ADAM17 ctr 2, ADAM10 counter 18 and ADAM17 confirm 8.7*.
For CCOC(=O)CC[C@H]1CC[C@]2(CCCN(C(=O)c3ccccc3)C2)O1 the results were ADAM17 inh -1 and ADAM10 inh -6.
C=C(C)COc1ccc(-c2nc(N)ncc2-c2ccc(OC)cc2)c(O)c1 was read as ADAM17 inh 16*, ADAM10 inh 27*, ADAM10 confirm 6, ADAM17 ctr 4, ADAM10 counter 13 and ADAM17 confirm 17*.
COc1ccccc1C(=O)N1CCN(C(=O)[C@@H](Cc2ccccc2)NC(=O)[C@H]2O[C@@H](n3ccc(=O)[nH]c3=O)[C@H](O)[C@@H]2O)CC1 was read as ADAM17 inh 4 and ADAM10 inh 1.
Cc1cc(C)nc(SCC(=O)c2ccc(O)c(O)c2)n1 was read as APOBEC3A inh 6, ADAM17 inh 2, ADAM10 inh 6, A3G deaminase 4 and NRP1-CendR mod -25.
For COc1ccc(NC(=O)c2cc(S(=O)(=O)N(Cc3ccccc3)c3ccccc3)ccc2Cl)cn1 the results were APOBEC3A inh 0, ADAM17 inh 9.6*, ADAM10 inh 20*, A3G deaminase -7, NRP1-CendR mod -10, ADAM10 confirm 9, ADAM17 ctr 2, ADAM10 counter 23* and ADAM17 confirm 12*.
